Reference: the supplement of paper PMC13392028
In all, about 4,100 sequences were measured (“RBNS R-value (6-mer enrichment in protein-bound RNA vs input library)”: median about 0.99, highest 2% from about 1.4 on). Only a selection was taken, and the highest values are over-represented in it overall.

System: PfIESI-1 RRM domain (Plasmodium falciparum ortholog aa 875-1232, GST fusion)
Assay: RBNS R-value (6-mer enrichment in protein-bound RNA vs input library) (ratio); higher = stronger binding preference; the methods of the paper give 50 / 100 / 500 nM protein instead
Protocol: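 RNA Bind-n-Seq: recombinant GST-tagged IESI-1 RRM domain was incubated at room temperature with a random 40-nt in vitro transcribed RNA library at 250, 500 or 1000 nM protein. Bound RNA was pulled down on glutathione beads and sequenced. R-value is the enrichment of each 6-mer in the bound RNA relative to the input library. Each 6-mer sits inside the random 40-mer context, not as an isolated oligo. Values are replicate 1 only.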

Sequence | RBNS R-value (protein concentration: 250 nM) | RBNS R-value (protein concentration: 500 nM) | RBNS R-value (protein concentration: 1000 nM)
ACUUGA | 1.42 | 1.46 | 1.34
ACGAUG | 1.33 | 1.38 | 1.21
UGGGUC | 0.985 | 0.933 | 1.01
CGUGAA | 0.992 | 1.03 | 1.05
GAUUGG | 1.37 | 1.37 | 1.25
CUCGUG | 0.979 | 0.913 | 0.998
UCGGGU | 0.945 | 0.901 | 1.01
AGUACG | 0.91 | 0.935 | 0.91
UGAUUG | 2.38 | 2.42 | 1.85
GAGAAC | 1.24 | 1.31 | 1.27
CCGAUU | 1.34 | 1.3 | 1.23
UACCCG | 1.3 | 1.16 | 1.2
UAACGC | 0.896 | 0.876 | 0.884
UGUCAC | 0.945 | 0.963 | 0.96
AAAUGA | 1.42 | 1.6 | 1.38
AAUUCU | 1.01 | 1.07 | 1.06
GCUGAG | 1.09 | 1.07 | 1.1
CCUUGU | 0.991 | 0.946 | 0.954
AGUAGG | 0.965 | 0.969 | 1.02
AGGAUG | 1.1 | 1.1 | 1.12
UUGAUC | 1.32 | 1.35 | 1.22
GUUCCU | 1.02 | 0.962 | 1.01
CACCCG | 1.67 | 1.33 | 1.41
UCGAGA | 1.26 | 1.23 | 1.22

Sequence | RBNS R-value (protein concentration: 250 nM) | RBNS R-value (protein concentration: 500 nM) | RBNS R-value (protein concentration: 1000 nM)
UCGGGG | 1.04 | 0.984 | 1.05
UUUUGC | 1.06 | 1.04 | 1.02
AUUUGU | 0.92 | 0.975 | 0.913
UGAUAA | 1.67 | 1.89 | 1.54
GAUUGU | 1.04 | 1.04 | 0.998
GAUUUC | 1.71 | 1.74 | 1.52
UGGCUU | 1.01 | 0.984 | 0.967
UAAUCC | 0.907 | 0.864 | 0.872
GAUGCC | 1.57 | 1.46 | 1.39
UGAUGC | 2.31 | 2.42 | 1.91
AAUUCA | 0.972 | 1.06 | 0.981
UGAUAU | 1.5 | 1.69 | 1.38
AUGCGU | 0.924 | 0.929 | 0.959
CUGAUC | 1.29 | 1.27 | 1.2
AUGGCA | 1.28 | 1.26 | 1.16
UUCGAG | 1.1 | 1.12 | 1.14
GGAUAG | 1.02 | 0.975 | 0.995
CAUGUG | 0.924 | 0.964 | 0.964
AACCAA | 0.985 | 1.04 | 1.01
CUGAUA | 1.57 | 1.71 | 1.43
GGAUGC | 1.04 | 0.968 | 1.07
CUGACA | 1.13 | 1.11 | 1.11
CGAUGA | 1.66 | 1.7 | 1.44
